# Results reported in PubChem BioAssay.
# Inconclusive results are not listed. Activity calls are given as the source filed them.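 Rule for the calls, unless noted: active = normalized viability below 100% at a tested concentration; inactive = the rest.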
# How the values were obtained:
# [1] = SU-DIPG-VI glioma cell viability, MIPE4.0 library, CellTiter-Glo luminescence, qHTS (AID 1347066; cut-off not given, nearly all actives have AC50 up to about 30 µM;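 note: cells exposed to compound for 48 hours before readout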); conditions: CellTiter-Glo ATP luminescence
# [2] = SU-DIPG-XXV glioma cell viability, MIPE5.0 library, qHTS (AID 1347068; cut-off not given, nearly all actives have IC50 up to about 30 µM)
# [3] = sensitizers of A549 cells to miR-34 induction, primary screen, imaging, A549 dox-inducible miR-34, nuclei and caspase counts (AID 1347080;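 active = compounds whose cell count with miR-34 switched on is under 0.7 times the count with it off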); conditions: A549 miR-34 inducible, Hoechst nuclei count, 48 h
# [4] = modifiers of HSF1 nuclear foci, imaging, Selleck Cancer Library (AID 1347162; in the data active = plate-normalised HSF1 focus index below about 0.46); conditions: human cells, at 10 µM; SSMD: measured here: HSF1 foci SSMD mean; cell count: measured here: cell number; plate-normalised HSF1 focus index: stronger effect = lower value
# [5] = survival rescue of mitochondrial mutant cells in low glucose, primary screen, MELAS cybrids, Rieske KO mouse fibroblasts, CellTiter-Glo (AID 1508586;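 active = mean z-score across replicates of 1.96 or higher in either the MELAS or the Rieske mutant cell line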;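 note: z relative to plate mean and SD of compound and empty wells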)
# [6] = ovarian cancer cell viability with rucaparib, profiling panel, oncology-focused library, rucaparib conditional (AID 1508598); conditions: patient-derived ovarian cancer cells, CellTiter-Glo viability, 144 h, stronger effect = lower value
# [7] = stronger effect = lower value, cell number ratio, induced over uninduced
# [8] = measured here: relative caspase fold change +Dox/-Dox
# [9] = measured here: total cells with miR-34 induction, stronger effect = lower value
# [10] = measured here: total cells without miR-34 induction
compound,measurement,setting,value
Cn1cc(C2=C(c3cn(C4CCN(Cc5ccccn5)CC4)c4ccccc34)C(=O)NC2=O)c2ccccc21,outcome,[1],inactive
same,outcome,[2],inactive
same,fold change,[3]; [7],0.96 (inactive)
same,fold change,[3]; [8],1.18
same,cell count,[3]; [9],6030
same,cell count,[3]; [10],6280
same,SSMD,[4],0.559
same,cell count,[4],6710
same,plate-normalised HSF1 focus index,[4],1.03 (inactive)
same,z-score,"[5]; MELAS cybrid survival, CellTiter-Glo 48 h, stronger effect = higher value",-0.204 (inactive)
same,z-score,"[5]; Rieske KO mouse fibroblast survival, CellTiter-Glo 72 h",-2.05
same,viability,"[6]; at 0.000305 µM, OCI-C5x cells, with rucaparib 10 µM, 100% = cells with rucaparib alone",118% (inactive)
same,viability,"[6]; at 0.000305 µM, OCI-C5x cells, without rucaparib",151% (inactive)
same,viability,"[6]; at 0.000305 µM, OCI-P5x cells, with rucaparib 20 µM, 100% = cells with rucaparib alone",108% (inactive)
same,viability,"[6]; at 0.000305 µM, OCI-P5x cells, without rucaparib",115% (inactive)
same,viability,"[6]; at 0.00122 µM, OCI-C5x cells, with rucaparib 10 µM, 100% = cells with rucaparib alone",136% (inactive)
same,viability,"[6]; at 0.00122 µM, OCI-C5x cells, without rucaparib",148% (inactive)
same,viability,"[6]; at 0.00122 µM, OCI-P5x cells, with rucaparib 20 µM, 100% = cells with rucaparib alone",113% (inactive)
same,viability,"[6]; at 0.00122 µM, OCI-P5x cells, without rucaparib",105% (inactive)
same,viability,"[6]; at 0.00488 µM, OCI-C5x cells, with rucaparib 10 µM, 100% = cells with rucaparib alone",127% (inactive)
same,viability,"[6]; at 0.00488 µM, OCI-C5x cells, without rucaparib",136% (inactive)
same,viability,"[6]; at 0.00488 µM, OCI-P5x cells, with rucaparib 20 µM, 100% = cells with rucaparib alone",109% (inactive)
same,viability,"[6]; at 0.00488 µM, OCI-P5x cells, without rucaparib",105% (inactive)
same,viability,"[6]; at 0.0195 µM, OCI-C5x cells, with rucaparib 10 µM, 100% = cells with rucaparib alone",138% (inactive)
same,viability,"[6]; at 0.0195 µM, OCI-C5x cells, without rucaparib",144% (inactive)
same,viability,"[6]; at 0.0195 µM, OCI-P5x cells, with rucaparib 20 µM, 100% = cells with rucaparib alone",106% (inactive)
same,viability,"[6]; at 0.0195 µM, OCI-P5x cells, without rucaparib",98.4% (active)
same,viability,"[6]; at 0.0781 µM, OCI-C5x cells, with rucaparib 10 µM, 100% = cells with rucaparib alone",127% (inactive)
same,viability,"[6]; at 0.0781 µM, OCI-C5x cells, without rucaparib",149% (inactive)
same,viability,"[6]; at 0.0781 µM, OCI-P5x cells, with rucaparib 20 µM, 100% = cells with rucaparib alone",119% (inactive)
same,viability,"[6]; at 0.0781 µM, OCI-P5x cells, without rucaparib",105% (inactive)
same,viability,"[6]; at 0.313 µM, OCI-C5x cells, with rucaparib 10 µM, 100% = cells with rucaparib alone",136% (inactive)
same,viability,"[6]; at 0.313 µM, OCI-C5x cells, without rucaparib",146% (inactive)
same,viability,"[6]; at 0.313 µM, OCI-P5x cells, with rucaparib 20 µM, 100% = cells with rucaparib alone",111% (inactive)
same,viability,"[6]; at 0.313 µM, OCI-P5x cells, without rucaparib",93.7% (active)
same,viability,"[6]; at 1.25 µM, OCI-C5x cells, with rucaparib 10 µM, 100% = cells with rucaparib alone",149% (inactive)
same,viability,"[6]; at 1.25 µM, OCI-C5x cells, without rucaparib",156% (inactive)
same,viability,"[6]; at 1.25 µM, OCI-P5x cells, with rucaparib 20 µM, 100% = cells with rucaparib alone",113% (inactive)
same,viability,"[6]; at 1.25 µM, OCI-P5x cells, without rucaparib",92.6% (active)
same,viability,"[6]; at 5 µM, OCI-C5x cells, with rucaparib 10 µM, 100% = cells with rucaparib alone",159% (inactive)
same,viability,"[6]; at 5 µM, OCI-C5x cells, without rucaparib",140% (inactive)
same,viability,"[6]; at 5 µM, OCI-P5x cells, with rucaparib 20 µM, 100% = cells with rucaparib alone",102% (inactive)
same,viability,"[6]; at 5 µM, OCI-P5x cells, without rucaparib",99.4% (active)
C=C1[C@@H](C)[C@H]2[C@H](Cc3ccccc3)NC(=O)C23[C@H](OC(C)=O)/C=C/[C@](C)(O)C(=O)[C@@H](C)C/C=C/[C@H]3[C@@H]1O (stereo not given in full),fold change,[3]; [7],1.3 (inactive)
same,fold change,[3]; [8],0.464
same,cell count,[3]; [9],990
same,cell count,[3]; [10],762
CCCCC/C=C\C/C=C\C/C=C\C/C=C\CCCC(=O)O[C@H](COC(=O)CCCCCCCCCCCCCCCCC)COP(=O)([O-])OCC[N+](C)(C)C,fold change,[3]; [7],0.924 (inactive)
same,fold change,[3]; [8],0.766
same,cell count,[3]; [9],5220
same,cell count,[3]; [10],5650
C[N+]1(C)[C@@H]2CC(OC(=O)C(CO)c3ccccc3)C[C@H]1[C@@H]1O[C@@H]12 (stereo not given in full),fold change,[3]; stronger effect = lower value,0.929 (inactive)
same,fold change,[3]; [8],1.43
same,cell count,[3]; [9],8500
same,cell count,[3]; [10],9160
C/C1=C/C(=O)O[C@@H]2C[C@@H](CC[C@H](C)/C=C\CC1)O[C@@](O)([C@@H]1CSC(=O)N1)C2,fold change,[3]; stronger effect = lower value,1.2 (inactive)
same,fold change,[3]; [8],0.63
same,cell count,[3]; [9],1070
same,cell count,[3]; [10],888
CCCCCCC(=O)O[C@H]1CC[C@H]2[C@@H]3C[C@H](O)C4=CC(=O)CC[C@]4(C)[C@H]3CC[C@]12C,fold change,[3]; stronger effect = lower value,0.966 (inactive)
same,fold change,[3]; [8],1.11
same,cell count,[3]; [9],5330
same,cell count,[3]; [10],5520
COc1ccc(S(=O)(=O)N(CCO)c2ccccc2CN(C)C/C=C/c2ccc(Cl)cc2)cc1,fold change,[3]; [7],1.03 (inactive)
same,fold change,[3]; [8],1.21
same,cell count,[3]; [9],5240
same,cell count,[3]; [10],5100
CC1OC(=O)C(C(C)C)NC(=O)C(C(C)C)OC(=O)C(C(C)C)NC(=O)C(C)OC(=O)C(C(C)C)NC(=O)C(C(C)C)OC(=O)C(C(C)C)NC(=O)C(C)OC(=O)C(C(C)C)NC(=O)C(C(C)C)OC(=O)C(C(C)C)NC1=O (stereo not given),fold change,[3]; stronger effect = lower value,0.784 (inactive)
same,fold change,[3]; [8],1.28
same,cell count,[3]; [9],1020
same,cell count,[3]; [10],1300
CCCCC/C=C\C/C=C\C/C=C\C/C=C\CCCC(=O)NCCS(=O)(=O)O,fold change,[3]; [7],0.96 (inactive)
same,fold change,[3]; [8],1.07
same,cell count,[3]; [9],5500
same,cell count,[3]; [10],5730
COc1ccc(/C=C\c2cc(OC)cc(OC)c2)cc1,fold change,[3]; [7],1.08 (inactive)
same,fold change,[3]; [8],1.44
same,cell count,[3]; [9],1220
same,cell count,[3]; [10],1130
CCCCC/C=C\C/C=C\C/C=C\C/C=C\CCCC(=O)NCCOP(=O)(O)O,fold change,[3]; [7],0.994 (inactive)
same,fold change,[3]; [8],0.95
same,cell count,[3]; [9],5850
same,cell count,[3]; [10],5880
CCCCC/C=C\C/C=C\C/C=C\C/C=C\CCCCOC(CO)CO,fold change,[3]; [7],0.983 (inactive)
same,fold change,[3]; [8],0.95
same,cell count,[3]; [9],5720
same,cell count,[3]; [10],5810
CCCCC/C=C\C/C=C\C/C=C\C/C=C\CCCC(=O)N(C)C,fold change,[3]; [7],0.925 (inactive)
same,fold change,[3]; [8],1.14
same,cell count,[3]; [9],5340
same,cell count,[3]; [10],5780
CCCCCCC(=O)O[C@H]1CC[C@H]2[C@@H]3C=CC4=CC(=O)CC[C@]4(C)[C@H]3CC[C@]12C,fold change,[3]; stronger effect = lower value,0.948 (inactive)
same,fold change,[3]; [8],0.362
same,cell count,[3]; [9],5660
same,cell count,[3]; [10],5970
CCCCC/C=C\C/C=C\C/C=C\C/C=C\CCCC(=O)NC(CO)CO,fold change,[3]; [7],0.961 (inactive)
same,fold change,[3]; [8],0.877
same,cell count,[3]; [9],5640
same,cell count,[3]; [10],5870
CCCCC/C=C\C/C=C\C/C=C\C/C=C\CCCC(=O)N[C@@H](C)C(=O)O,fold change,[3]; [7],0.941 (inactive)
same,fold change,[3]; [8],1.84
same,cell count,[3]; [9],5770
same,cell count,[3]; [10],6140
CCCCC/C=C\C/C=C\C/C=C\C/C=C\CCCC(=O)NC[C@@H](C)O,fold change,[3]; [7],0.961 (inactive)
same,fold change,[3]; [8],0.786
same,cell count,[3]; [9],5790
same,cell count,[3]; [10],6030
CCCCC/C=C\C/C=C\C/C=C\C/C=C\CCCC(=O)NC,fold change,[3]; [7],0.953 (inactive)
same,fold change,[3]; [8],2.18
same,cell count,[3]; [9],5880
same,cell count,[3]; [10],6170
CCCCCCCC/C=C\CCCCCCCC(=O)Nc1ccccc1,fold change,[3]; [7],1.04 (inactive)
same,fold change,[3]; [8],0.81
same,cell count,[3]; [9],6190
same,cell count,[3]; [10],5950
CCCCCCCCCCCCCCCC(=O)OC[C@H](COP(=O)([O-])OCC[N+](C)(C)C)OC(=O)CCCC=O,fold change,[3]; [7],0.934 (inactive)
same,fold change,[3]; [8],2.44
same,cell count,[3]; [9],5310
same,cell count,[3]; [10],5690
c1cc2cc(N3CCNCC3)ccc2cn1,fold change,[3]; [7],0.956 (inactive)
same,fold change,[3]; [8],0.665
same,cell count,[3]; [9],5380
same,cell count,[3]; [10],5630
CCCCCC(=O)N[C@H]1CCOC1=O,fold change,[3]; [7],0.883 (inactive)
same,fold change,[3]; [8],0.721
same,cell count,[3]; [9],5400
same,cell count,[3]; [10],6120
CCCC[C@@H](C)C(OC(=O)C[C@@H](CC(=O)O)C(=O)O)C(C[C@@H](C)C[C@H](O)CCCC[C@@H](O)C[C@H](O)[C@H](C)N)OC(=O)C[C@@H](CC(=O)O)C(=O)O (stereo not given in full),fold change,[3]; [7],0.933 (inactive)
same,fold change,[3]; [8],0.809
same,cell count,[3]; [9],5390
same,cell count,[3]; [10],5780
CN1C(=O)[C@]23CC4=CC=C[C@H](O)[C@H]4N2C(=O)[C@@]1(CO)SS3,fold change,[3]; stronger effect = lower value,0.901 (inactive)
same,fold change,[3]; [8],1.24
same,cell count,[3]; [9],657
same,cell count,[3]; [10],730
